Experimental findings from PubChem BioAssay (Tox21) are described below.

SMILES strings stand for the structures. Several values for one entry are separate records, joined by “and”; a condition that tells them apart may be missing. Equal values may be shown once. Unmarked numbers belong to inactive results. Inconclusive results are not listed. Activity calls are given as the source filed them. Unless noted, calls come from the whole dose curve; as a rule, active = well fitted curve in the direction sought with a large enough effect in the repeat runs; inconclusive = weak or mixed curves; inactive = no such curve, though single readings can be large; an effect the other way counts as inactive or inconclusive.

The nature of assay [1]: qHTS assay to identify small molecule agonists of the hypoxia (HIF-1) signaling pathway (AID 1224846; active = well fitted activation curve with a large enough effect in the signal ratio in the repeat runs, not every such curve was filed as active; the % refers to the signal ratio). In outline: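 HRE-bla ME-180 beta-lactamase reporter cells in medium with 0.5% dialyzed FBS, pre-incubated 5 h then exposed to compounds 17 h at 37C, 5% CO2; reporter induction read with CCF4-AM FRET substrate.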
For orientation: In qHTS, concentration-response curves come from the screen itself.

The nature of assay [2]: qHTS assay to identify small molecule agonists of H2AX - cell viability counter screen (AID 1224847; calls by dose curve; note: nearly all actives have a fitted effect of over 30% in size; note: potency is the fitted concentration of half-maximal effect;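 for activity change, negative = cytotoxicity: wild-type CHO-K1 cells; top concentration of the series differs between compounds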). In outline:
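Cells plated first: CHO-K1, 1000 per well in 10% FBS medium, incubated overnight at 37C. Then 15-point compound titration added (final DMSO 0.76%) for 3 hr. Finally CellTiter-Glo added and luminescence read.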

Assay [3] in a line: qHTS RealTime-Glo MT Cell Viability Assay in HepG2 cells - 24 hour (AID 1224867). Note: nearly all actives have a fitted effect of over 50% in size. Note: potency is the fitted concentration of half-maximal effect. The gist of the method: (§1)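 Viability was tracked continuously by NanoLuc luminescence from prosubstrate reduced by living HepG2 cells, at successive time points over 40 h of compound exposure. Cells with reagent were preincubated 5 h at 37 °C before compound addition.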
The nature of assay [4]: qHTS RealTime-Glo MT Cell Viability Assay in HEK293 cells - 32 hour (AID 1224868). For activity change, negative = cytotoxic: top concentration of the series differs between compounds. Note: nearly all actives have a fitted effect of over 50% in size. Note: potency is the fitted concentration of half-maximal effect. In outline:
(§2)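 Viability tracked continuously by luminescence as live cells reduce a prosubstrate for NanoLuc; HEK293 cells preincubated 5 h, compound-treated at 37 C, and read at 0, 8, 16, 24, 32 and 40 h.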

Assay [5] in a line: A CellTox Green Cytotoxicity Assay to monitor cytotoxicity in HEK293 cells - 40 hour (AID 1224871). Note: nearly all actives have a fitted effect of over 45% in size. Note: potency is the fitted concentration of half-maximal effect. In outline:
(§3)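 HEK293 cells, 600/well, were preincubated 5 hours and then exposed to compounds at 37 C for up to 40 hours. A cell-impermeant cyanine dye staining dead-cell DNA was read by fluorescence at 0, 8, 16, 24, 32 and 40 h time points.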

A short description of assay [6]: qHTS RealTime-Glo MT Cell Viability Assay in HEK293 cells - 16 hour (AID 1224872). For activity change, negative = cytotoxicity: top concentration of the series differs between compounds. Note: nearly all actives have a fitted effect of over 50% in size. Note: potency is the fitted concentration of half-maximal effect. In outline: as §2
Assay [7] is described as follows: qHTS RealTime-Glo MT Cell Viability Assay in HepG2 cells - 8 hour (AID 1224873). Note: nearly all actives have a fitted effect of over 55% in size. Note: potency is the fitted concentration of half-maximal effect. The gist of the method: (§4)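 Real-time viability: cells seeded at 600 per well together with NanoLuc and cell-permeant prosubstrate, compounds added after 5 h incubation. Luminescence tracked at 0, 8, 16, 24, 32 and 40 h of exposure.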
Assay [8] is described as follows: qHTS RealTime-Glo MT Cell Viability Assay in HEK293 cells - 40 hour (AID 1224874). Note: nearly all actives have a fitted effect of over 50% in size. Note: potency is the fitted concentration of half-maximal effect. The conditions noted are these: RealTime-Glo luminescence; max response: stronger effect = lower value. The gist of the method:
(§5)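 600 cells/well were plated with the nonlytic NanoLuc/prosubstrate reagent, pre-incubated 5 h, then given 23 nL of compound in DMSO. Incubation at 37 C for 40 h, with luminescence from viable-cell-reduced substrate read repeatedly from 0 h.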

The nature of assay [9]: A CellTox Green Cytotoxicity Assay to monitor cytotoxicity in HEK293 cells - 24 hour (AID 1224875). Note: nearly all actives have a fitted effect of over 45% in size. Note: potency is the fitted concentration of half-maximal effect. The gist of the method:
as §3

Assay [10] in a line: A CellTox Green Cytotoxicity Assay to monitor cytotoxicity in HepG2 cells - 16 hour (AID 1224876). Note: nearly all actives have a fitted effect of over 45% in size. Note: potency is the fitted concentration of half-maximal effect. In outline: (§6)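 HepG2 cells, 600/well, preincubated 5 h with CellTox Green dye, then exposed to Tox21 compounds in DMSO at 37 C for up to 40 h. Dead-cell DNA fluorescence read at the indicated time point.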
Assay [11] in a line: qHTS RealTime-Glo MT Cell Viability Assay in HepG2 cells - 32 hour (AID 1224877). Note: nearly all actives have a fitted effect of over 55% in size. Note: potency is the fitted concentration of half-maximal effect. In outline:
as §1

Assay [12] can be described thus: A CellTox Green Cytotoxicity Assay to monitor cytotoxicity in HepG2 cells - 24 hour (AID 1224878). Note: nearly all actives have a fitted effect of over 45% in size. Note: potency is the fitted concentration of half-maximal effect. In outline:
as §6

Assay [13] is described as follows: A CellTox Green Cytotoxicity Assay to monitor cytotoxicity in HepG2 cells - 40 hour (AID 1224879). Note: nearly all actives have a fitted effect of over 40% in size. Note: potency is the fitted concentration of half-maximal effect. In outline:
as §6

A short description of assay [14]: qHTS RealTime-Glo MT Cell Viability Assay in HEK293 cells - 0 hour (AID 1224880). In outline: as §5
Assay [15] in a line: A CellTox Green Cytotoxicity Assay to monitor cytotoxicity in HEK293 cells - 0 hour (AID 1224869). Note: nearly all actives have a fitted effect of over 50% in size. In outline: as §3
Assay [16] is described as follows: qHTS RealTime-Glo MT Cell Viability Assay in HepG2 cells - 40 hour (AID 1224870). Note: nearly all actives have a fitted effect of over 50% in size. Note: potency is the fitted concentration of half-maximal effect. The gist of the method:
as §4

Assay [17] in a line: qHTS assay to identify small molecule antagonists of the estrogen related receptor (ERR) signaling pathway from Tox21 library (AID 1224848). Note: nearly all actives have a fitted effect of over 50% in size. Note: potency is the fitted concentration of half-maximal effect. The gist of the method:
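Reading was by luminescence 30 min after ONE-Glo addition. Before that, ERR cells at 2,000 per well had rested 6 h at 37 C/5% CO2 and then received pin-tooled compounds in DMSO for 18 h at 37 C.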

The nature of assay [18]: qHTS assay to identify small molecule agonists of the estrogen related receptor (ERR) signaling pathway from Tox21 library (AID 1224849; calls by dose curve; note: nearly all actives have a fitted effect of over 15% in size). The conditions noted are these: ERR reporter cell line, ONE-Glo luciferase, 18 h; at 92.4 µM (top of the series) unless noted. In outline: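 ERR reporter cells (NTP line) pre-incubated 6 hours at 37 C, then exposed to compounds for 18 hours at 37 C. ONE-Glo luciferase luminescence was read after 30 minutes at room temperature.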

The nature of assay [19]: qHTS assay to identify small molecule agonists of H2AX (AID 1224845; active = well fitted activation curve with a large enough effect in the signal ratio in the repeat runs, not every such curve was filed as active; the % refers to the signal ratio; note: potency is the fitted concentration of half-maximal effect). In outline: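 Phospho-H2AX Ser139 measured by HTRF (ex 320 nm; em 665 and 620 nm) after 24 hr antibody incubation. Compounds, 15 concentrations, 0.76% DMSO, were applied to CHO-K1 cells for 3hr at 37C before lysis.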
% is set by controls: 0 for no effect and ±100 for the full control effect.

As to `CC(=O)[O-].CC(=O)[O-].CC(=O)[O-].[Sb+3]`, the activation in assay [1] is -0.789% [at 2.67 µM]. Besides, the activity change, negative = cytotoxicity was -1.46% [at 5.43 µM] in assay [2], -0.623% [at 2.72 µM] in assay [3], 1.77% [at 2.72 µM] in [6] and -11.8% [at 2.72 µM] in assay [14]. In addition, the activity change, negative = cytotoxic in [4] was 7.03% [at 2.72 µM]; in assay [11], 8.41% [at 2.72 µM]. The cytotoxicity increase in [5] was 2.55% [at 2.72 µM]; in assay [10] it was -16% [at 2.72 µM]; in [13] it was -22.4% [at 2.72 µM]. Moreover, the viability change, negative = cytotoxic in assay [7] is -4.57% [at 2.72 µM]. In addition, the max response in [8] is 11.6%. Further, the activity change in [9] is 1.85% [at 2.72 µM, stronger effect = higher value]. Also, in assay [12], the cytotoxicity is -19.2% [at 2.72 µM].

Take `CC(=O)O.CC(=O)O.CC(=O)O.CC(=O)O.CC(=O)O.CC(=O)O.CC(=O)O.O.O.[Cr].[Cr].[Cr]`: the Potency result in assay [1], in assay [2], in [3], in assay [4], in assay [15] and in assay [16] was “inactive” throughout. Moreover, the Potency entry in [5], in [6], in assay [7], in assay [9], in assay [10] and in assay [11] was “inactive” each time. The Potency result in assay [12], in [13] and in assay [14] was “inactive” throughout. In addition, the max response in assay [8] was 2.64%.

Take `CCCCON=O`: the Potency entry in [1], in assay [2], in [17], in assay [3], in assay [4] and in assay [15] was “inactive” in each case. Further, the Potency result in [16], in [5], in [6], in assay [7], in assay [10] and in [13] was “inactive” in each case. Moreover, the Potency result in [14] was “inactive”. Besides, the activity change, positive = activation in [18] was -4.4%. Moreover, the max response in [8] was 4.44%.

Consider `CC1CCCC1`, for which the Potency entry in [1], in assay [2], in assay [3], in assay [4], in assay [15] and in [16] was “inactive” in each case. In addition, the Potency result in assay [5], in [6], in [7], in assay [9], in [10] and in assay [11] was “inactive” in each case. Besides, the Potency entry in [12], in assay [13] and in assay [14] was “inactive” each time. The max response in [8] is -28.5%.

Consider `N#Cc1c2ccccc2cc2ccccc12`, for which the Potency entry in assay [19], in assay [17], in [3], in assay [4], in assay [15] and in assay [16] was “inactive” in each case. The Potency entry in assay [5], in [6], in assay [7], in assay [10] and in assay [11] was “inactive” each time. In addition, in assay [18], the activity change, positive = activation is 3.94%. Moreover, in assay [8], the max response was -9.07%.

Take `O=C1C2(Cl)C3(Cl)C4(Cl)C(Cl)(Cl)C5(Cl)C3(Cl)C1(Cl)C5(Cl)C24Cl` (centres undefined): the Potency in assay [2] is 49.6 µM (active) and 96.5 µM (active); in assay [3] it was 42.9 µM (active) and 46.9 µM (active); in assay [4] it was 19.2 µM (active) and 41.8 µM (active); in assay [16], 54 µM (active) and 46.9 µM (active); in assay [5], 42.9 µM (active) and 52.6 µM (active); in [6] it was 21.5 µM (active) and 41.8 µM (active). Moreover, the Potency in [7] was 42.9 µM (active) and 46.9 µM (active); in assay [8] it was 13.6 µM (active) and 37.3 µM (active); in assay [9], 38.3 µM (active) and 52.6 µM (active); in assay [10], 24.1 µM (active) and 41.8 µM (active); in [12] it was 48.2 µM (active) and 41.8 µM (active); in assay [13], 21.5 µM (active) and 37.3 µM (active). The activity change, positive = activation in [18] is -74.4% and -66.3%. In addition, the Potency entry in assay [15] and in [14] was “inactive” in each case.

Consider `C=CCOC(=O)c1ccccc1N`, for which the Potency entry in assay [19], in assay [1], in [3], in assay [4], in assay [15] and in assay [16] was “inactive” in each case. Further, the Potency result in assay [6], in assay [7], in assay [10], in assay [12], in [13] and in assay [14] was “inactive” in each case. For the same compound, the activity change, positive = activation in assay [18] was -28.9%. In addition, the max response in assay [8] is -17.8%.

For `CCCCCCCc1ccc(O)cc1`, the Potency in assay [2] is 50.5 µM (active); in assay [4] it was 19.5 µM (active); in [5] it was 43.6 µM (active); in [6] it was 11 µM (active); in assay [8], 21.9 µM (active); in assay [10], 21.9 µM (active). In addition, the Potency in assay [12] and in assay [13] was 21.9 µM (active) throughout. Also, the Potency entry in [15], in [16], in assay [11] and in assay [14] was “inactive” throughout.

Consider `CCCCCCC[CH2][Sn]([Cl])([Cl])[CH2]CCCCCCC`, for which the Potency result in assay [2], in assay [3], in assay [4], in assay [15], in [16] and in assay [5] was “inactive” each time. Also, the Potency result in assay [6], in assay [7], in assay [9], in [10], in assay [11] and in assay [13] was “inactive” throughout. The Potency result in assay [14] was “inactive”. For the same compound, the activity change, positive = activation in assay [18] was -59.9%. Moreover, in assay [8], the max response is -19.1%.

Consider `CO/N=C(/C1=NOCCO1)c1ccccc1Oc1ncnc(Oc2ccccc2Cl)c1F`, for which the Potency result in assay [19], in assay [1], in assay [15], in assay [5], in [6] and in assay [7] was “inactive” throughout. For the same compound, the Potency result in assay [9], in [10], in assay [12], in assay [13] and in assay [14] was “inactive” each time. For the same compound, the Potency in [2] was 12.7 µM (active).

For `N#CSCc1ccccc1`, the Potency result in [19], in [1], in assay [2], in assay [4], in assay [15] and in assay [16] was “inactive” each time. Also, the Potency entry in [5], in [6], in assay [7], in [9], in assay [10] and in assay [11] was “inactive” each time. Also, the Potency entry in assay [12], in assay [13] and in assay [14] was “inactive” each time. Besides, in [8], the max response was -24.3%.

`CCC1COC(Cn2cncn2)(c2ccc(Cl)cc2Cl)O1` (centres undefined): the Potency result in assay [19], in [1], in assay [3], in assay [15], in [16] and in [5] was “inactive” throughout. Also, the Potency entry in assay [7], in [9], in assay [10], in [11], in assay [12] and in assay [14] was “inactive” throughout. Besides, in assay [17], the Potency is 61.1 µM (active). In addition, the activity change, positive = activation in assay [18] is -57.5%.

In the case of `CCC[CH2][Sn]([CH2]CCC)([O]C(C)=O)[O]C(C)=O`, the Potency in [19] is 0.906 µM (active); in assay [3], 278 nM (active); in [4], 0.0783 µM (active); in assay [16] it was 175 nM (active); in [5], 0.278 µM (active); in assay [6], 0.0879 µM (active). The Potency in assay [8] is 0.0698 µM (active); in assay [9], 1.24 µM (active); in assay [10] it was 1.24 µM (active); in [11] it was 0.221 µM (active); in [12], 0.312 µM (active); in [13], 0.248 µM (active). Moreover, the Potency entry in [2], in assay [15], in [7] and in assay [14] was “inactive” each time. For the same compound, the activity change, positive = activation in [18] was -79.9%.
